NIH3T3 tox = NIH 3T3 cell cytotoxicity | NIH 3T3 viability, CellTiter-Glo ATP luminescence, 48-72 h | Potency, µM (titrated, usually from 96.7 µM), for inactives: at the highest dose activity change, negative = cytotoxicity, hits mostly inhibitors | 94,000 tested, 4.3% active | AID 1345082; further: potency means the concentration at half of the fitted maximal effect; nearly all actives have a fitted effect of over 55% in size
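ATP-dependent luminescence (CellTiter-Glo) served as the viability signal for NIH 3T3 cells treated with compound for 48 or 72 hr at 37 °C.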
SNCA viab count = cell viability loss counter-screen; HEK-293-SNCA-luc viability, GF-AFC fluorescence, 24 h; Potency, µM (titrated, usually from 57.1 µM), for the others: at the highest dose activity change, negative = cytotoxicity, most hits filed as cytotoxic; 150,000 tested, 0.12% active;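 further: potency means the concentration at half of the fitted maximal effect; 0% = DMSO-treated cells and -100% = medium-only wells without cells; nearly all actives have a fitted effect of over 30% in size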
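HEK-293-SNCA-luc cells (1500/well) plated 24 h, then exposed 24 h to a dilution series; GF-AFC added 30 min at 37C, fluorescence 405/540 nm; normalised to medium-only and DMSO wells, Hill fit.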
IP6K1 inh = IP6K1 kinase inhibition; Q92551; IP6K1 kinase, ADP-Glo luminescence, 2 h; hits give low values; activity change, % (series mostly up to about 58 µM); 140,000 tested, 0.81% active; AID 1645851; in the data active means activity change below about -25%
Target sequence (Q92551 whole entry, looked up): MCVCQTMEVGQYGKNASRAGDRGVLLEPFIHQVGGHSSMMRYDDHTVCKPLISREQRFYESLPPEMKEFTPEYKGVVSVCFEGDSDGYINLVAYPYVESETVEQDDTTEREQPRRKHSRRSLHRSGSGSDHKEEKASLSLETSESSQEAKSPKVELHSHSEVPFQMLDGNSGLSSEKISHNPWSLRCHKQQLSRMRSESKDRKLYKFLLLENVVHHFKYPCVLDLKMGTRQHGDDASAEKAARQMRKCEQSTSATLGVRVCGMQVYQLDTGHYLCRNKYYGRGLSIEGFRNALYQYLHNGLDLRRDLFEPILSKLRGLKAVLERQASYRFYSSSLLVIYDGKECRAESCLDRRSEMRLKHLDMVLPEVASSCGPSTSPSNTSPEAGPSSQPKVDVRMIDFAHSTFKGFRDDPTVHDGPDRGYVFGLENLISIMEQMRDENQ
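ADP-Glo luminescence measures ADP made by human IP6K1 during a 2 h RT reaction with ATP/IP6 (mix at 1.3 mM/130 uM); top library doses 57.5 and 19.1 uM final.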
Luciferase inh = inhibitors of firefly (Photinus pyralis) luciferase | P08659 | purified P. pyralis luciferase, luminescence, biochemical | Potency, µM (highest dose often 115 µM), hits mostly inhibitors | 76,000 tested, 2.5% active | AID 1347043; further: potency means the concentration at half of the fitted maximal effect; nearly all actives have a fitted effect of over 65% in size
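Inhibitors were tested against purified firefly luciferase in a biochemical, low-substrate format (both substrates at 10uM) and luminescence measured with a CCD imager.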
SNCA expr inhib = reduces expression of the alpha-synuclein gene. HEK-293 SNCA-luciferase knock-in, luminescence, 24 h. Potency, µM (titrated, usually from 57.2 µM), for the others: at the top dose activity change, negative = inhibition, hits mostly inhibitors. 140,000 tested, 0.17% active;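 further: potency means the concentration at half of the fitted maximal effect; plate controls were DMSO cells for no effect and cell-free wells for full effect; nearly all actives have a fitted effect of over 45% in size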
HEK293 tox = HEK 293 cell cytotoxicity; 94,000 tested, 6.6% active; Potency, µM (doses to about 115 µM), without a hit: at the top dose activity change, negative = cytotoxicity, most hits filed as inhibitors; AID 1345083; HEK 293 viability, ATP luminescence (CellTiter-Glo), 48-72 h; further: potency means the concentration at half of the fitted maximal effect; nearly all actives have a fitted effect of over 60% in size
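Viability of HEK 293 cells, plated at 250 cells/well, was judged by cellular ATP after compound treatment for 48 or 72 hr. Luminescence was imaged 10 min after CellTiter-Glo addition at room temperature.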
* hit, by the source's call; [ ] = remark or other dose. Shown are actives, neighbours in structure and some others; about 7.3% of the full set was active somewhere. Unless noted, the call rests on the fitted dose curve; in most records, active means well fitted curve in the direction sought with a large enough effect; inconclusive means small, poorly fitted or top-dose-only effect, or another doubt; inactive means no such curve, though single readings can be large; an effect the other way counts as inactive or inconclusive. Unless noted, on the % scale 0 is the no-effect control and ±100 the full control effect.

Results for COc1ccc(Nc2ccnc(N3CCC(NC(=O)c4cccc(OC)c4)CC3)n2)cc1 ?
NIH3T3 tox: inconclusive; SNCA viab count: -2%; IP6K1 inh: -1; SNCA expr inhib: -7%; HEK293 tox: 35µM*

What do the screens show for `CSCc1ccc(C(=O)N2CCCC(O)(CN3CCCC3)C2)o1` (centres undefined)?
NIH3T3 tox: -4%; SNCA viab count: -11%; IP6K1 inh: -4; Luciferase inh: inactive; SNCA expr inhib: 20%; HEK293 tox: inconclusive

How did O=C(Nc1ccccc1)[C@@H]1OCC(=O)N(C2CC2)[C@H]1c1ccccc1 do in these assays?
NIH3T3 tox: -13%; SNCA viab count: 13%; IP6K1 inh: -9; SNCA expr inhib: -6%; HEK293 tox: -16%

How did O=C(CN1CCn2nc(CO)cc2C1)N1CCOc2ccccc21 do in these assays?
NIH3T3 tox: -13%; SNCA viab count: 2%; IP6K1 inh: 26; Luciferase inh: inactive; SNCA expr inhib: 2%; HEK293 tox: inactive

What do the screens show for `COc1ccc(C(C)NC(=O)C2CCN(C(=O)c3ncn4c3COC(c3ccccc3)C4)CC2)cc1` (centres undefined)?
NIH3T3 tox: -13%; SNCA viab count: -1%; IP6K1 inh: 4; Luciferase inh: 28µM*; SNCA expr inhib: 21%; HEK293 tox: -6%

How did Cc1ccc(C2CC(=O)n3nc(-c4ccc(Cl)cc4)nc3S2)cc1 (centres undefined) do in these assays?
SNCA viab count: 9%; IP6K1 inh: -13; SNCA expr inhib: -6%

What do the screens show for `COc1ccc(-c2onc(C)c2C(=O)NCCc2cccs2)cc1`?
NIH3T3 tox: -31%; SNCA viab count: -8%; IP6K1 inh: 8; Luciferase inh: inactive; SNCA expr inhib: -9%; HEK293 tox: 35µM*

How did CCOCCCNc1ncnc2c1CN(C1CCNCC1)C(=O)CN2C do in these assays?
NIH3T3 tox: 1%; SNCA viab count: -5%; IP6K1 inh: -6; SNCA expr inhib: 18%; HEK293 tox: inactive

What do the screens show for `CN(Cc1ccccc1)C(=O)c1ccc2c(c1)NC(C)(COc1ccccc1)CO2` (centres undefined)?
NIH3T3 tox: 50µM*; SNCA viab count: inconclusive; IP6K1 inh: 11; Luciferase inh: inactive; SNCA expr inhib: inconclusive; HEK293 tox: 71µM*

How did C#CCNC(=O)c1nc(-c2cc(Cl)cc(Cl)c2)c2ccccn12 do in these assays?
NIH3T3 tox: -6%[138 µM]; SNCA viab count: 3%[87.6 µM]; IP6K1 inh: 10; Luciferase inh: inactive; SNCA expr inhib: -26%[87.6 µM]; HEK293 tox: 63µM*

Results for Fc1ccc(-c2noc([C@@H]3Cc4nc[nH]c4CN3Cc3cccs3)n2)cc1Cl ?
NIH3T3 tox: 50µM*; SNCA viab count: -10%[87.6 µM]; IP6K1 inh: 17; Luciferase inh: 56µM*; SNCA expr inhib: 70%[87.6 µM]; HEK293 tox: inconclusive

What do the screens show for `COCCN1Cc2ccc(NCc3ccccc3)nc2C(C)(C(=O)Nc2ccccc2)C1` (centres undefined)?
NIH3T3 tox: inconclusive; SNCA viab count: inconclusive; IP6K1 inh: 5; Luciferase inh: inactive; SNCA expr inhib: inconclusive; HEK293 tox: 50µM*

Results for NCc1cccc(-c2cccc(Cl)c2)c1 ?
NIH3T3 tox: 89µM*; SNCA viab count: 0%[87.6 µM]; IP6K1 inh: -6; SNCA expr inhib: 22%[87.6 µM]; HEK293 tox: inconclusive

Results for Cc1cccc(-n2nc(C)c(CCC(=O)N(C)C(C)C)c2Oc2ccccc2C)c1 ?
NIH3T3 tox: 28µM*; SNCA viab count: inconclusive; IP6K1 inh: 2; Luciferase inh: inactive; SNCA expr inhib: inconclusive; HEK293 tox: inconclusive

Results for O=C(NCCC1CCCCC1)C1CCCN(Cc2cccc(-c3ccsc3)c2)C1 (centres undefined) ?
NIH3T3 tox: inconclusive; IP6K1 inh: 2; HEK293 tox: 45µM*

Results for COc1cccc(-c2cc(C3CCN(C(=O)Nc4ccc(OC)c(OC)c4)CC3)[nH]n2)c1 ?
NIH3T3 tox: inconclusive; SNCA viab count: -14%; IP6K1 inh: -19; Luciferase inh: inconclusive; SNCA expr inhib: 12%; HEK293 tox: inconclusive

Results for COc1ccccc1-c1cc(C(=O)NCc2cccc(C(F)(F)F)c2)nn2cnnc12 ?
NIH3T3 tox: inconclusive; SNCA viab count: -23%; IP6K1 inh: 0; SNCA expr inhib: inconclusive; HEK293 tox: 40µM*

Results for Cn1ncc2c(C(=O)Nc3ccc(F)cc3)cc(-c3ccccc3C(F)(F)F)nc21 ?
NIH3T3 tox: inconclusive; IP6K1 inh: -2; HEK293 tox: 28µM*

Results for CN(Cc1cccnc1)c1nc2c(c(=O)[nH]1)CCN(Cc1ccccc1C(F)(F)F)CC2 ?
NIH3T3 tox: inconclusive; SNCA viab count: -15%; IP6K1 inh: 2; Luciferase inh: inactive; SNCA expr inhib: 3%; HEK293 tox: 20µM*

Results for O=c1n(-c2ccc(Cl)cc2)nc2n1CCN(Cc1ccsc1)C2 ?
NIH3T3 tox: inconclusive; SNCA viab count: inconclusive; IP6K1 inh: -5; SNCA expr inhib: 4%; HEK293 tox: inconclusive

What do the screens show for `COc1ccc(-c2ccc(COc3ccc4c(cnn4CCC(=O)O)c3)cc2)c(Cl)c1`?
NIH3T3 tox: -18%[138 µM]; SNCA viab count: 5%[87.6 µM]; IP6K1 inh: 4; Luciferase inh: inconclusive; SNCA expr inhib: 3%[87.6 µM]; HEK293 tox: inconclusive

What do the screens show for `COc1ccc(-c2noc([C@@H](C)NS(=O)(=O)CC(C)C)c2C(=O)O)cc1`?
NIH3T3 tox: inactive; SNCA viab count: -2%[87.6 µM]; IP6K1 inh: -5; Luciferase inh: inactive; SNCA expr inhib: -6%[87.6 µM]; HEK293 tox: inactive

How did CCOc1ccccc1C(=O)NCCc1noc(-c2ccccc2)n1 do in these assays?
NIH3T3 tox: inconclusive; SNCA viab count: 5%; IP6K1 inh: 4; Luciferase inh: inactive; SNCA expr inhib: 19%; HEK293 tox: inconclusive

Results for O=C(CN1CCCC1)N[C@H]1CC[C@H](Nc2nccc(-c3cccnc3)n2)C1 ?
NIH3T3 tox: inconclusive; SNCA viab count: -13%; IP6K1 inh: 7; Luciferase inh: inactive; SNCA expr inhib: 16%; HEK293 tox: 45µM*

Results for CCOC(=O)[C@@H]1CN(S(=O)(=O)c2cccs2)[C@H]2c3ccccc3O[C@@H]12 ?
NIH3T3 tox: inconclusive; IP6K1 inh: 15; HEK293 tox: inconclusive

What do the screens show for `COc1ccc(-c2cc(-c3c(C)noc3C)c3cncn3c2)cc1OC`?
NIH3T3 tox: 22µM*; SNCA viab count: -20%[87.6 µM]; IP6K1 inh: -19; Luciferase inh: inactive; SNCA expr inhib: 12%[87.6 µM]; HEK293 tox: inconclusive
